The text below walks through data of PubChem BioAssay (NCI).

What all share (assay): NCI-60 one-dose screen, 48 h (100 = growth as untreated, 0 = no growth, -100 = all killed)
What all share (conditions): 10 µM unless noted

The subject of assay [1] is SR leukemia.
For assay [2], the system named is RPMI-8226 leukemia.
Assay [3] has as its system OVCAR-8 ovarian.
In assay [4] the test system is OVCAR-5 ovarian.
The subject of assay [5] is OVCAR-4 ovarian.
The subject of assay [6] is SK-OV-3 ovarian.
The subject of assay [7] is IGROV1 ovarian.
Assay [8] concerns OVCAR-3 ovarian.
Assay [9] concerns HS 578T breast.
Assay [10] has as its system NCI/ADR-RES ovarian.

Compounds without any hit were thinned out: in the full panel of roughly 83,000, 20% have a hit.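 For each line, cells grew in 96-well plates with the test compound present at a single concentration for 48 hours.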 Values without a mark were called inactive. Activity calls are given as the source filed them. Rule for the calls: active = growth percent below 10; inactive = the rest.

For the compound `CSc1nnc(-c2cnn3c2NC(c2ccccc2)C3)n1-c1ccc(C(F)(F)F)cc1` (stereo not given), the growth was 17.2% in assay [1]; 56.9% in [2]; 79.4% in assay [3]; 84.7% in [4]; 59.1% in assay [5]; 69.4% in [6]. For the same compound, the growth in [7] is 69.8%; in [8] it was 37.6%; in assay [9], 64.7%; in [10] it was 56%.

With `O=C(Nc1nc2ccc(F)cc2s1)c1cccnc1Nc1ccc(Cl)cc1`, the growth is 29.5% in assay [1]; 25% in [2]; 47.3% in assay [3]; 90.9% in assay [4]; -13.1% (active) in [5]; 58% in [6]. The growth in [7] was 39.9%; in [8], 13.6%; in assay [9] it was 39.6%; in [10], 10.5%.

Turning to `C=C(C)[C@@H]1CC[C@]2(C(=O)OC)CC[C@]3(C)[C@H](CC[C@@H]4[C@@]5(C)C/C(=C/NC(N)=S)C(=O)C(C)(C)[C@@H]5CC[C@]43C)[C@@H]12`, the growth was 81.6% in [1]; 69.6% in assay [2]; 97.5% in [3]; 118% in assay [4]; 84.2% in assay [5]; 97.7% in [6]. Also, the growth in [7] is 70.6%; in assay [8], 88.5%; in assay [9], 91.7%; in assay [10], 104%.

In the case of `COc1ccc(-c2ccc3cnc4sc(-c5ccc(OC)cc5)nc4c3n2)cc1`, the growth in assay [1] is 83.7%; in assay [2], 87.5%; in [3], 96.3%; in assay [4], 97.4%; in [5], 96.9%; in assay [6], 92.6%. In addition, the growth in assay [7] was 94%; in [8], 101%; in assay [9] it was 94.4%; in [10], 92.9%.

As to `CN(CCn1sc(=O)n(Cc2ccccc2)c1=O)Cc1ccc2c(Cl)cc(Cl)c(O)c2n1`, the growth in assay [1] was 39.2%; in [2] it was 45%; in [3], 32.7%; in assay [4] it was 61.4%; in [5], 59.3%; in assay [6], 65.4%. The growth in assay [7] is 37.3%; in assay [8], 18.9%; in assay [9], 68.1%; in [10], 6.83% (active).

On to `COc1ccccc1Nc1nc2c(s1)C1=CC[C@H]3[C@@H]4CC[C@H]([C@H](C)CCCC(C)C)[C@@]4(C)CC[C@@H]3[C@@]1(C)CC2`, for which the growth in assay [1] was 108%; in [2] it was 111%; in assay [3], 103%; in assay [4] it was 106%; in assay [5] it was 99.8%; in assay [6], 101%. For the same compound, the growth is 99.2% in assay [7], 103% in [8], 105% in [9] and 96.1% in assay [10].

`COc1ccc(-c2csc(NC(=O)CSc3nc(-c4ccccc4)cc(=O)[nH]3)n2)cc1`: the growth was 61.1% in assay [1]; 41.8% in assay [2]; 70.8% in [3]; 94.3% in assay [4]; 54.2% in assay [5]; 91% in [6]. Also, the growth in assay [7] is 71.6%; in [8], 72%; in assay [9] it was 84.6%; in [10], 51.3%.

Regarding `CC(=O)OCc1nc(C#N)c(N(C)C)o1`, the growth in [1] was 92.2%; in assay [2] it was 99.6%; in [3], 94.1%; in assay [4] it was 86.9%; in assay [5], 100%; in assay [6], 90.1%. Also, the growth in assay [7] is 95%; in assay [8], 99.1%; in assay [9], 99.4%; in [10], 103%.

As for `N#Cc1cnc(NCCc2ccncc2)nc1-n1cnc2ccccc21`, the growth in [1] is 35.4%; in assay [2] it was 65.3%; in [3], 54%; in assay [4] it was 66.9%; in assay [5], 74.2%; in [6], 25.5%. In addition, the growth was 29.1% in assay [7], 76.7% in [8], 72.1% in assay [9] and 64.9% in [10].

`CCOC(=O)c1cnc2ccccc2c1Cl`: the growth in assay [1] was 109%; in [2], 114%; in [3], 99.6%; in assay [4], 98.3%; in assay [5], 84.7%; in assay [6] it was 101%. Besides, the growth was 122% in assay [7], 106% in assay [8], 92.9% in assay [9] and 105% in [10].

In the case of `COc1ccc(OC)c(C(=O)/C=C/c2cc3c(c(OC)c2OC)OCO3)c1`, the growth in [1] was 17.8%; in assay [2] it was 6.09% (active); in [3] it was 58.1%; in assay [4] it was 121%; in [5], 63.4%; in assay [6], 79.1%. Further, the growth in assay [7] is 71.5%; in [8] it was 59.4%; in assay [9] it was 75.9%; in assay [10], 63.1%.

On to `Cc1cc2c(O)c(-c3cccc(Cl)c3)c3sc(=O)oc3c2cc1C`, for which the growth in assay [1] is 18.6%; in assay [2] it was 12.1%; in assay [3] it was 41.9%; in assay [4], 106%; in [5] it was 13.4%; in assay [6], 59.4%. The growth in assay [7] is 41%; in [8], 18.6%; in assay [9] it was 48.2%; in assay [10], 56.3%.

For the compound `Nc1c(C(=O)Nc2ccncc2)sc2nc3c(cc12)CCCCCC3`, the growth was 20.8% in [1]; 64.9% in assay [2]; 86.7% in [3]; 90.7% in assay [4]; 86.9% in [5]; 79.6% in [6]. The growth in assay [7] was 103%; in [8], 104%; in assay [9], 83.2%; in assay [10] it was 89%.
